Reference: the supplement of paper PMC8183993
Values joined by “and” are separate entries in the source; they are usually repeats but may differ in a detail not shown here. Identical values can stand only once. Counter-ions that a name gives are not always drawn. ± gives the standard deviation of the averaged measurements. The full ranking holds about 3,100 compounds; the median of “mean cytoplasmic OPP incorporation (global translation) relative to DMSO” is about 100, and the lowest 2% start at about 56. What follows is part of a selection rich in the lowest values, with near analogues and random picks from the rest.

System: U2OS
Experiment: mean cytoplasmic OPP incorporation (global translation) relative to DMSO (% of DMSO); higher = more protein synthesis
Conditions: 10 µM; 24 h
Method: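 Primary image-based screen in U2OS cells: compounds at 10 uM for 24 h, then a 1 h o-propargyl-puromycin (OPP) pulse, click labelling, and high-throughput microscopy. Mean cytoplasmic OPP intensity and nuclei count were normalised to DMSO wells within each plate (DMSO = 100) and averaged over triplicate plates.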

| SMILES | mean cytoplasmic OPP incorporation |
| --- | --- |
| CC(C)[C@H](N)C(=O)N[C@H](C(=O)N[C@H](C(=O)O)C(C)C)C(C)C | 114 |
| O=C(/C=C/C#Cc1cccc(NS(=O)(=O)c2ccccc2)c1)NO [Oxamflatin] | 105 |
| CC(=O)[C@]1(O)Cc2c(O)c3c(c(O)c2[C@@H](O[C@H]2C[C@H](N)[C@H](O)[C@H](C)O2)C1)C(=O)c1ccccc1C3=O [Idarubicin HCl] | 60.3 |
| COc1cccc2c1C(=O)c1c(O)c3c(c(O)c1C2=O)C[C@@](O)(C(=O)CO)C[C@@H]3O[C@H]1C[C@H](N)[C@H](O)[C@H](C)O1 [Doxorubicin (Adriamycin)] | 67.1 |
| COc1cccc2c1C(=O)c1c(O)c3c(c(O)c1C2=O)C[C@@](O)(C(C)=O)C[C@@H]3O[C@H]1C[C@H](N)[C@H](O)[C@H](C)O1 [Daunorubicin hydrochloride] | 40.7 |
| COc1cccc2c1C(=O)c1c(O)c3c(c(O)c1C2=O)C[C@@](O)(C(=O)CO)C[C@@H]3O[C@H]1C[C@H](N)[C@@H](O)[C@H](C)O1 [Epirubicin HCl] | 59.5 |
| COc1cccc2c1C(=O)c1c(O)c3c(c(O)c1C2=O)C[C@@](O)(C(=O)CO)C[C@@H]3O[C@H]1C[C@H](N)[C@H](O)[C@H](C)O1 [Doxorubicin hydrochloride] | 54.8 ± 17 |
| COc1cccc2c1C(=O)c1c(O)c3c(c(O)c1C2=O)C[C@@](O)(C(C)=O)C[C@@H]3O[C@H]1C[C@H](N)[C@H](O)[C@H](C)O1 [Daunorubicin HCl (Daunomycin HCl)] | 59.9 |
| COc1cccc2c1C(=O)c1c(O)c3c(c(O)c1C2=O)C[C@@](O)(C(=O)CO)C[C@@H]3O[C@H]1C[C@H](N)[C@H](O[C@@H]2CCCCO2)[C@H](C)O1 [Pirarubicin] | 59.9 |
| CC(C)C(=O)SCCCCCCC(=O)Nc1nc(-c2ccccc2)cs1 | 117 |
| CCCCCCN(CCCCCC)C(=O)Cc1c(-c2ccc(Cl)cc2)[nH]c2ccc(Cl)cc12 | 104 |
| Cc1ccc(CC2(O)CCN(CCOc3ccc(O)cc3)CC2)cc1 | 108 |
| COc1cc(C#N)ccc1S(=O)(=O)Nc1ccc2c(c1)cc(C)c(=O)n2C | 109 |
| COc1ccc(CCN(C)CCCOc2ccc(S(=O)(=O)c3c(C(C)C)c4ccccc4n3C)cc2)cc1OC | 110 |
| Clc1cc2c(NC3CCCC3)nnc(-c3ccncc3)c2cc1Cl | 114 |
| Cc1cnc(Nc2ccc(OCCN3CCCC3)cc2)nc1Nc1cccc(S(=O)(=O)NC(C)(C)C)c1 | 82.6 and 66.4 |
| CCN(CC)CCOc1ccc(Nc2ncc3cc(-c4c(Cl)cccc4Cl)c(=O)n(C)c3n2)cc1 | 53.6 |
| CSc1cccc(Nc2ncc3cc(-c4c(Cl)cccc4Cl)c(=O)n(C)c3n2)c1 | 116 |
| Cc1ccc(S(=O)(=O)C=CC#N)cc1 | 65.3 |
| O=C1Nc2ccc(-c3cccnc3)cc2/C1=C/c1ccc[nH]1 [JAK3 Inhibitor VI] | 90 |
| N=C(N)c1ccc(N2CCN(C3CCN(CC(=O)O)CC3)CC2)cc1 | 99.3 |
| NC[C@H]1CC[C@H](C(=O)O)CC1 [Tranexamic acid] | 47 |

| SMILES | mean cytoplasmic OPP incorporation |
| --- | --- |
| NCC1CCC(C(=O)N[C@@H](Cc2ccccc2)C(=O)Nc2ccc(CC(=O)O)cc2)CC1 (stereo partly specified) | 97.5 |
| CC1(C)CCC(C)(C)c2cc(C(=O)Nc3ccc(C(=O)O)cc3)ccc21 | 105 and 99.6 |
| CN(CCc1ccc(Cl)c(Cl)c1)CC(O)COc1ccc(NS(C)(=O)=O)cc1 (stereo unspecified) | 102 and 107 |
| N#Cc1ccc(NC(=O)Nc2ccccc2Br)c2n[nH]nc12 | 104 |
| Cc1nc(Nc2n[nH]c3c2CN(C(=O)N[C@H](CN(C)C)c2ccccc2)C3(C)C)c2sccc2n1 | 45.5 |
| CC(C)CC(=O)Nc1n[nH]c2c1CN(C(=O)C1CCN(C)CC1)C2(C)C | 65.9 |
| CSc1nc(NC2CCCC2)c([N+](=O)[O-])c(NC2CCCC2)n1 | 101 |
| COC(C)(C)CCCC(C)C/C=C/C(C)=C/C(=O)O (stereo unspecified) [Methoprene acid] | 99.2 |
| CC(=O)OCOC(c1cc([N+](=O)[O-])ccc1Oc1ccc(Br)cc1)P(=O)(OCOC(C)=O)OCOC(C)=O (stereo unspecified) | 101 |
| CC(C)N1Cc2cc(S(C)(=O)=O)ccc2N(CCN2CC=C(c3c[nH]c4cc(F)ccc34)CC2)S1(=O)=O | 106 |
| CC(C)[C@H]1c2ccc(F)cc2CC[C@@]1(CCN(C)CCCc1nc2ccccc2[nH]1)OC(=O)C1CC1 [NNC 55-0396 dihydrochloride] | 55.5 |
| COCC(=O)O[C@]1(CCN(C)CCCc2nc3ccccc3[nH]2)CCc2cc(F)ccc2[C@@H]1C(C)C [Mibefradil dihydrochloride] | 116 |
| N#Cc1ccc(NCCNCC(=O)N2CCC[C@H]2C#N)nc1 [NVP DPP 728 dihydrochloride] | 90.3 |
| COc1ccc(CCN(C)CCCN2CCc3cc(OC)c(OC)cc3CC2=O)cc1OC [Zatebradine hydrochloride] | 107 |
| COc1cc(N)c(Cl)cc1C(=O)OCCCN1CCCCC1 | 104 |
| O=C(O)c1ccc(N2C(=O)C(=Cc3ccccc3)SC2=S)cc1 | 102 |
| Cc1cc(-c2ccccc2)nnc1NCCN1CCOCC1 [Minaprine dihydrochloride] | 99.4 |
| O=C1C(Cl)=C(NCCN2CCOCC2)C(=O)c2ncccc21 | 31 |
| O=C(NCCN1CCOCC1)c1ccc(Cl)cc1 [Moclobemide] | 91.9 |
| Cl/C(=C\n1cncn1)c1ccc(Cl)cc1Cl [Loreclezole hydrochloride] | 98.7 |
| Cc1oc(S(=O)(=O)N2CCCCC2)cc1NC(=O)Nc1ccccc1 | 102 |
| O=C(NCCCCN1CCN(c2cccc(Cl)c2Cl)CC1)c1ccc2c(c1)Cc1ccccc1-2 | 107 |

| SMILES | mean cytoplasmic OPP incorporation |
| --- | --- |
| COc1ccccc1N1CCN(CCCCNC(=O)c2ccc3ccccc3c2)CC1 | 112 |
| Cc1cn(CCN2CCN(c3ccccc3-c3cc(C#N)cc(C(=O)NCCCN4CCCC4)c3)CC2)c2ccccc12 | 30.6 |
| CC(C)=CCC/C(C)=C/CC/C(C)=C/CSCC(=O)O [Farnesylthioacetic acid] | 96.1 |
| CSCC[C@H](NC=O)C(=O)N[C@@H](CC(=O)O)C(=O)NCC(=O)N[C@@H](CS)C(=O)N[C@@H](CCC(=O)O)C(=O)N[C@@H](CC(C)C)C(=O)O | 103 |
| CC(=O)N1CCN(C)CC1 [1-Acetyl-4-methylpiperazine hydrochloride] | 99.1 |
| Cc1ccc([N+](=O)[O-])cc1S(=O)(=O)N(C)/N=C/c1cnc2ccc(Br)cn12 | 44.3 |
| Cc1ccc([N+](=O)[O-])cc1S(=O)(=O)N(C)C | 94.1 |
| Cn1cccc1/C=C1\C(=O)NC(=O)c2ccccc21 | 89.4 |
| Cc1cc(Nc2ncc(Cl)c(Nc3ccccc3S(=O)(=O)C(C)C)n2)c(OC(C)C)cc1C1CCNCC1 [Ceritinib (LDK378)] | 25.4 |
| CC(C)Oc1cc(Nc2nc(N[C@@H](C)c3ccc(F)cn3)ncc2Cl)n[nH]1 | 110 |
| O=C1C(SCCO)=C(SCCO)C(=O)c2ccccc21 | 71.3 and 55.3 |
| O=C1c2ccccc2-c2nc3nonc3nc21 | 81.3 |
| O=C1c2ccccc2C(=O)c2c1ccc(O)c2O [Alizarin] | 106 |
| O=[N+]([O-])c1ccc(Oc2ccc(Br)cc2)c(C(O)P(=O)(O)O)c1 (stereo unspecified) | 95.9 |
| COC(=O)C(Cc1ccc(OCCn2c(=O)sc3cc(C(=O)c4ccccc4)ccc32)cc1)C(=O)OC | 105 |
| CC(=O)OC[C@H]1O[C@@H]([S-])[C@H](OC(C)=O)[C@@H](OC(C)=O)[C@@H]1OC(C)=O.CCP(CC)CC.[Au+] [Auranofin] | 10.4 |
| CCCCc1nc2ccn(Cc3cccs3)c(=O)c2n1Cc1ccc(-c2ccccc2-c2nn[nH]n2)cc1 | 104 |
| COc1cc(-c2cn(C)c(=O)c3cnccc23)c(OC)cc1CN(C)C | 95.8 |
| c1ccc(-c2n[nH]c3c2oc2ccccc23)cc1 | 87.3 |
| O=C1NCCc2[nH]c(-c3ccncc3)cc21 | 49.9 ± 13 |
| O=C1NC(=O)/C(=C/c2ccc3nccc(-c4ccncc4)c3c2)S1 | 90.1 |
| Cc1[nH]c(=O)c(C#N)cc1-c1ccncc1 [Milrinone] | 94.4 |
